Data as given in PubChem BioAssay (EPA / NIEHS).
Values joined by “and” are separate entries in the source; they are usually repeats but may differ in a detail not shown here. Identical values can stand only once. Inconclusive results are not listed. A structure can be active in one record and inactive in another. Active and inactive are the calls of the source. How the source made its calls, unless noted: active means hit-call score of the fitted dose curve at least 0.9, where 1 is the maximum; inactive means score below 0.9.

What was measured:
[1] = CCTE_Shafer_MEA_acute_network_burst_percentage: CCTE's Neural Acute Assay for Percentage of Network Bursts, Shafer Lab (AID 2284022);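 further: curves fitted for loss so actives lower network burst percentage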
In short: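 On DIV 13 or 15, at least three wells of rat cortical neurons per compound are dosed at 0.03-40 uM. Spontaneous firing is detected at 8x rms noise for 40 min before and after dosing at 37 C. The percent change in network-burst spike share is reported.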

[2] = CCTE_Shafer_MEA_acute_cross_correlation_area: CCTE's Neural Acute Assay for Area of Cross Correlation, Shafer Lab (AID 2284024);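 further: area under pooled inter-electrode spike cross-correlation near zero lag as percent change from own baseline; curves fitted for loss of cross-correlation area so actives lower synchrony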
In short: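 Extracellular recordings from cultured rat cortical neurons measure network synchrony as cross-correlation area; each well's post-compound value (0.03-40 uM, 40 min) is compared with its own 40 min baseline to give percent change.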

[3] = CCTE_Shafer_MEA_acute_synchrony_index: CCTE's Neural Acute Assay for Synchrony, Shafer Lab (AID 2284027);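 further: network synchrony index of spontaneous spiking in primary rat cortical neurons on MEAs; fitted for loss of signal so actives lower synchrony relative to DMSO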
In short: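 Plates equilibrated 20 min at 37 C, baseline recorded 40 min, compound (0.03-40 uM) added, then 40 min more recorded. Cells: primary rat cortical neurons, DIV 13 or 15. Per-well synchrony index change analysed in negative direction against DMSO.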

[4] = target: Estrogen receptor (Homo sapiens) (UniProt P03372); assay: CCTE_Deisenroth_AIME_96WELL_LUC_Active: CCTE's 96-well Estrogen Receptor Transactivation Assay with AIME metabolic competence (ERTA luciferase; metabolism positive), Deisenroth Lab (AID 2284023; active means hit-call score of the fitted dose curve at least 0.9, where 1 is the maximum)
Chain of Estrogen receptor (Homo sapiens) (P03372 whole entry, looked up): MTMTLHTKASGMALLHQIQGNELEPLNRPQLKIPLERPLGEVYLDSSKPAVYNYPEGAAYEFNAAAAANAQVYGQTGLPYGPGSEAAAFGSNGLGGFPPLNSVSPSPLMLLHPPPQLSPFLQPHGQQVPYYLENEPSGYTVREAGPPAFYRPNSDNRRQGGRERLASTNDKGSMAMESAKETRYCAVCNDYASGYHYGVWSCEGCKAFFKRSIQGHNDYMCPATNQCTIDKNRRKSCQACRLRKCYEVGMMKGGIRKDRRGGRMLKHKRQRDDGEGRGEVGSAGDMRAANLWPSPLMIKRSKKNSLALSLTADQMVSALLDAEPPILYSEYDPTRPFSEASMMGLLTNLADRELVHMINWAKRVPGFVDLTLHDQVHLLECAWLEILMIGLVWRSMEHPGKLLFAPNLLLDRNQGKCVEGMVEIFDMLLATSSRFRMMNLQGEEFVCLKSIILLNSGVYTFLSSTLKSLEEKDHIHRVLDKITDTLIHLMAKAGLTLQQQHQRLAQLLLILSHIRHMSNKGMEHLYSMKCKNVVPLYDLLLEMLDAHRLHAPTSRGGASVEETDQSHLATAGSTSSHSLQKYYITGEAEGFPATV
Description: (§1) CCTE_Deisenroth_AIME_96WELL (AIME metabolism assay) is a cell-based, single-readout assay that uses VM7Luc4E2, a human mammary gland/breast cell line, with measurements taken at 24 hour after chemical dosing in a 96-well plate.CCTE_Deisenroth_AIME_96WELL_LUC_Active is one of four assay components measured or calculated from the CCTE_Deisenroth_AIME_96WELL assay. It is designed to make measurements of luciferase induction, a form of inducible reporter, as detected with bioluminescence signals by luciferase-coupled ATP quantitation technology.CCTE_Deisenroth_AIME_96WELL_LUC_Active is a component of the CCTE_Deisenroth_AIME_96WELL assay that measures the effect of retroftting the VM7Luc ERTA assay with the Alginate Immobolization of Metabolic Enzymes (AIME) metabolism method. AIME is optimized to impart phase I hepatic metabolism using phenobarbital/beta-naphthoflavone induced hepatic S9 from male Sprague Dawley rats. Parent chemicals are incubated for 2 hours in the AIME assay prior to transfer to the VM7Luc ERTA assay plate. […] This endpoint evaluates reporter induction in metabolism positive mode. […] This assay endpoint, CCTE_Deisenroth_AIME_96WELL_LUC_Active, was analyzed in the positive analysis fitting direction relative to 17beta-estradiol as the positive control in the ERTA assay. […]

[5] = target: Estrogen receptor (Homo sapiens) (UniProt P03372); assay: CCTE_Deisenroth_AIME_96WELL_LUC_Inactive: CCTE's 96-well Estrogen Receptor Transactivation Assay without AIME metabolic competence (ERTA luciferase; metabolism negative), Deisenroth Lab (AID 2284025; active means hit-call score of the fitted dose curve at least 0.9, where 1 is the maximum)
Description: as §1, with “96-well plate.CCTE_Deisenroth_AIME_96WELL_LUC_Inactive” for “96-well plate.CCTE_Deisenroth_AIME_96WELL_LUC_Active”, “quantitation technology.CCTE_Deisenroth_AIME_96WELL_LUC_Inactive” for “quantitation technology.CCTE_Deisenroth_AIME_96WELL_LUC_Active”, “metabolism negative” for “metabolism positive”, “endpoint, CCTE_Deisenroth_AIME_96WELL_LUC_Inactive,” for “endpoint, CCTE_Deisenroth_AIME_96WELL_LUC_Active,”

[6] = CCTE_Deisenroth_AIME_96WELL_CTox_Active: Cytotoxicity Assessment (CTOX) in CCTE's 96-well Estrogen Receptor Transactivation Assay with AIME metabolic competence (metabolism positive), Deisenroth Lab (AID 2284028; active means hit-call score of the fitted dose curve at least 0.9, where 1 is the maximum)
In short: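 Cytotoxicity in VM7Luc4E2 breast cells after 24 h exposure to medium from a 2 h metabolic pre-incubation with induced rat hepatic S9 in alginate microspheres; fluorescent live-cell protease readout, 10-point series 0.002–200 uM, n=4.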

[7] = CCTE_Deisenroth_AIME_96WELL_CTox_Inactive: Cytotoxicity Assessment (CTOX) in CCTE's 96-well Estrogen Receptor Transactivation Assay without AIME metabolic competence (metabolism negative), Deisenroth Lab (AID 2284029; active means hit-call score of the fitted dose curve at least 0.9, where 1 is the maximum)
In short: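 Metabolism-negative mode: alginate-water lids without rat S9, 2 h pre-incubation of 10-point series (0.002 - 200 uM). Conditioned medium on VM7Luc4E2 cells 24 h; loss of fluorescent live-cell protease signal marks cytotoxicity.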

[8] = target: Estrogen receptor (Homo sapiens) (UniProt P03372); assay: CCTE_Deisenroth_AIME_384WELL_LUC_Active: CCTE's 384-well Estrogen Receptor Transactivation Assay with AIME metabolic competence (ERTA luciferase; metabolism positive), Deisenroth Lab (AID 2284030; active means hit-call score of the fitted dose curve at least 0.9, where 1 is the maximum)
In short: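 Estrogenic luciferase signal in VM7Luc4E2 cells is measured at 24 hour, after chemicals have been preconditioned 2 hours with PB/BNF-induced rat hepatic S9 in alginate. Gain of signal is fitted relative to 17beta-estradiol, across 0.002 - 200 uM.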

[9] = CCTE_Shafer_MEA_dev_firing_rate_mean: CCTE's Neural Network Formation Assay for Mean Firing Rate, Shafer Lab (AID 2284031);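 on AC50: curve fitted for loss of firing so AC50 reflects decreased mean firing rate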
In short: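 Steps: seed rat cortical cells (1.5 x 10^5/well) with laminin on PEI-coated MEA; dose day 0; record DIV 5/7/9/12, full media and compound exchange after DIV 5 and 9 recordings; compute well-mean firing rate AUC.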

[10] = CCTE_Shafer_MEA_dev_per_burst_spike_percent: CCTE's Neural Network Formation Assay for Percent of Spikes in a Burst, Shafer Lab (AID 2284032);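 on AC50: fitted as a decrease in burst spike percentage below DMSO baseline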
In short: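 Value is trapezoidal AUC over recordings on days 5, 7, 9 and 12 of the well-mean fraction of spikes falling in single-electrode bursts; rat cortical cultures exposed continuously from plating, treatment renewed DIV 5 and 9, fitted downward against DMSO.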

Measured: AC50

CC(C)C1(C)N=C(c2ncccc2C(=O)O)NC1=O (stereo not given)
inactive: [1] | [2] | [3]

CC1(C)C(C=C(Cl)Cl)C1C(=O)OC(C#N)c1cccc(Oc2ccccc2)c1 (stereo not given)
inactive: [4] | [2] | [6] | [7] | [9] | [10]
active: [1] 1.94 µM | [5] 57 µM | [3] 3.97 µM | [8] 40.8 µM | [9] 2.98 µM | [10] 10 µM

CN/C(=N\[N+](=O)[O-])NCc1cnc(Cl)s1
inactive: [1] | [3] | [9] | [10]
active: [2] 0.16 µM

CC(C)N1C(=O)c2ccccc2NS1(=O)=O
inactive: [1] | [2] | [3] | [8]

CCOC(=O)C(C)OC(=O)c1cc(Oc2ccc(C(F)(F)F)cc2Cl)ccc1[N+](=O)[O-] (stereo not given)
inactive: [1] | [2] | [3] | [8] | [9] | [10]

Clc1nc(Cl)nc(Nc2ccccc2Cl)n1
inactive: [1] | [2] | [3]

Cc1c(COC(=O)[C@@H]2[C@H](/C=C(\Cl)C(F)(F)F)C2(C)C)cccc1-c1ccccc1
active: [1] 0.225 µM | [3] 0.786 µM | [9] 847 nM and 2.07 µM | [10] 1.65 µM and 1.51 µM
inactive: [2]

CC1(C)CCC(=Cc2ccc(Cl)cc2)C1(O)Cn1cncn1 (stereo not given)
inactive: [1] | [2] | [3]

CCOc1cc(C(C)(C)C)ccc1C1COC(c2c(F)cccc2F)=N1 (stereo not given)
active: [1] 20 µM | [3] 20 µM
inactive: [2]

CCOP(=O)(OCC)Oc1nc(Cl)c(Cl)cc1Cl
active: [3] 0.0262 µM | [10] 1.39 µM and 15 µM
inactive: [1] | [2] | [8] | [9] | [10]

CNC(=O)Oc1cccc2ccccc12
inactive: [1] | [2] | [3] | [9]
active: [10] 15 µM

Cc1nc(N(C)C)nc(OC(=O)N(C)C)c1C
inactive: [1] | [2]
active: [3] 20 µM

CC(C)=CC1C(C(=O)OCc2coc(Cc3ccccc3)c2)C1(C)C (stereo not given)
inactive: [1] | [2] | [8] | [9] | [10]
active: [3] 20 µM

OC(c1ccc(Cl)cc1)(c1ccc(Cl)cc1)C(Cl)(Cl)Cl
active: [1] 20 µM | [3] 8.65 µM
inactive: [2]

CC1(C)C(C(=O)OC(C#N)c2cccc(Oc3ccccc3)c2)C1(C)C (stereo not given)
inactive: [9]
active: [1] 1.54 µM | [2] 0.645 µM | [3] 1.03 µM | [10] 12.6 µM

COP(=S)(OC)SCn1nnc2ccccc2c1=O
inactive: [1] | [2] | [3] | [8] | [9] | [10]

CCCCC(O)(Cn1cncn1)c1ccc(Cl)cc1Cl (stereo not given)
active: [1] 2.23 µM
inactive: [2] | [3]

O=C(Nc1ccccc1-c1ccc(Cl)cc1)c1cccnc1Cl
inactive: [1] | [2] | [8] | [9] | [10]
active: [3] 25.3 µM | [9] 4.96 µM | [10] 9.36 µM
